Our source for the AC50 and outcome values is PubChem BioAssay (EPA / NIEHS).

Assay [1] deals with human CYP2C9, CYP2C9 (gene 1559) (UniProt P11712). Nature of the assay: NVS_ADME_hCYP2C9: NovaScreen (NVS) CYP450-related Enzyme Activity (ADME) Assay for human CYP2C9 (AID 2283108). The procedure, abridged: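 Recombinant human CYP2C9 expressed in SF9 cells, fluorogenic substrate, fluorescence read 0.75 h after dosing. Chemicals first run in duplicate at 10 uM, with actives followed in concentration series; loss of signal versus acetonitrile baseline.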

Assay [2] has as its target human Caspase 10 (CASP10), CASP10 (gene 843) (UniProt Q92851). The experiment in a line: NVS_ENZ_hCASP10: NovaScreen (NVS) Enzymatic Assay for human Caspase 10 (CASP10) (AID 2283133). Summed up: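 Fluorescence-intensity enzyme read-out of E. coli-expressed CASP10 activity, 1 h after compound. Single-point duplicates at 25 uM preceded concentration-response testing (top 50 uM) of hits; inhibition expressed as signal loss versus DMSO.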

Assay [3] deals with human Caspase 5 (CASP5), CASP5 (gene 838) (UniProt P51878). The experiment in a line: NVS_ENZ_hCASP5: NovaScreen (NVS) Enzymatic Assay for human Caspase 5 (CASP5) (AID 2283137). The procedure, abridged:
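Loss of fluorescent signal versus DMSO scored for E. coli-derived human CASP5 cleaving a fluorescent substrate, 2 h post-dosing; compounds first tested at 25 uM in duplicate, hits rerun in concentration series with 50 uM top concentration.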

The target of assay [4] is human CYP1A2, CYP1A2 (gene 1544) (UniProt P05177). The experiment in a line: NVS_ADME_hCYP1A2: NovaScreen (NVS) CYP450-related Enzyme Activity (ADME) Assay for human CYP1A2 (AID 2283102).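 Further: potency for inhibition since loss of fluorescence marks reduced CYP1A2 activity.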 The procedure, abridged: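 Recombinant human CYP1A2 from insect cells, cell-free, fluorogenic substrate; read 0.5 h after dosing with loss of fluorescence signal indicating inhibition. Primary screen in duplicate at 10 uM, acetonitrile as negative control.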

Assay [5] concerns the target Cytochrome P450 2C19 (Homo sapiens) (UniProt P33261). The experiment in a line: NVS_ADME_hCYP2C19: NovaScreen (NVS) CYP450-related Enzyme Activity (ADME) Assay for human CYP2C19 (AID 2283113).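 On AC50: potency for inhibition seen as loss of fluorescent signal.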 The procedure, abridged: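 Cell-free recombinant human CYP2C19 from insect cells, fluorescent substrate; activity read by fluorescence intensity 1 h after dosing. Primary screen in duplicate at 10 uM; actives retested in concentration series. Signal loss versus acetonitrile negative control.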

Assay [6] concerns the target human CYP4F12, CYP4F12 (gene 66002) (UniProt Q9HCS2). Nature of the assay: NVS_ADME_hCYP4F12: NovaScreen (NVS) CYP450-related Enzyme Activity (ADME) Assay for human CYP4F12 (AID 2283111). The procedure, abridged: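 Recombinant enzyme with a fluorescent substrate, signal read at 0.5 h post-dose; activity loss analysed relative to acetonitrile. Compounds first run in duplicate at 10 uM, with follow-up concentration-response testing of actives.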

In assay [7] the target is human AMP-activated Protein Kinase, alpha 1 (AMPKa1), PRKAA1 (gene 5562) (UniProt Q13131). Nature of the assay: NVS_ENZ_hAMPKa1: NovaScreen (NVS) Enzymatic Assay for human AMP-activated Protein Kinase, alpha 1 (AMPKa1) (AID 2283130). The procedure, abridged:
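Compounds were screened in duplicate at 25 uM, and those reaching ~30% inhibition were titrated up to 50 uM. The enzyme was recombinant human AMPKα1, and kinase turnover was read by fluorescence/mobility shift 1 h post-dosing as loss of signal versus DMSO.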

The target in assay [8] is rat CYP2A2, Cyp2a2 (gene 24895) (UniProt P15149). The experiment in a line: NVS_ADME_rCYP2A2: NovaScreen (NVS) CYP450-related Enzyme Activity (ADME) Assay for rat CYP2A2 (AID 2283116). The procedure, abridged: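 Compounds first tested in duplicate at 10 uM, then in singleton concentration series up to 20 uM when over threshold. Activity of the recombinant enzyme read by fluorescence at 0.2 h, normalised to acetonitrile vehicle.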

A further assay deals with rat CYP2B1, gene 24300. The experiment in a line: NVS_ADME_rCYP2B1: NovaScreen (NVS) CYP450-related Enzyme Activity (ADME) Assay for rat CYP2B1 (AID 2283117). Summed up: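 Cell-free fluorescence enzyme assay, recombinant rat CYP2B1, 0.75 h after dosing. Single-concentration duplicates at 10 uM preceded concentration series (max 20 uM) for actives; acetonitrile as negative-control baseline.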

For assay [9], the target named is human CYP2D6, CYP2D6 (gene 1565) (UniProt P10635). Nature of the assay: NVS_ADME_hCYP2D6: NovaScreen (NVS) CYP450-related Enzyme Activity (ADME) Assay for human CYP2D6 (AID 2283107). The procedure, abridged: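 Cell-free assay using recombinant human CYP2D6 expressed in insect cells, with a fluorogenic substrate read after 1 h. Primary screen in duplicate at 10 uM; actives followed up in concentration series. Loss of signal fitted relative to acetonitrile.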

In assay [10] the target is Cytochrome P450 3A4 (Homo sapiens) (UniProt P08684). The experiment in a line: NVS_ADME_hCYP3A4: NovaScreen (NVS) CYP450-related Enzyme Activity (ADME) Assay for human CYP3A4 (AID 2283110). Summed up:
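Recombinant CYP3A4 from insect cells, fluorescence enzyme read-out, 0.33 h after chemical addition. Acetonitrile = negative control/baseline. Primary HTS: 10 uM in duplicate; actives re-tested in concentration series.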

Assay [11] has as its target human Acetylcholinesterase (AChE), ACHE (gene 43) (UniProt P22303). Nature of the assay: NVS_ENZ_hAChE: NovaScreen (NVS) Enzymatic Assay for human Acetylcholinesterase (AChE) (AID 2283129). Summed up: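 Actives from a duplicate single-point screen (25 uM) were followed up in concentration series. Enzyme activity read by absorbance (colorimetric) 0.33 hour after dosing, cell-free, normalized to DMSO, with loss of signal scored.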

The target in assay [12] is human Caspase 2 (CASP2), CASP2 (gene 835) (UniProt P42575). The experiment in a line: NVS_ENZ_hCASP2: NovaScreen (NVS) Enzymatic Assay for human Caspase 2 (CASP2) (AID 2283135). The procedure, abridged: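 Single-point duplicate testing at 25 uM preceded concentration series topping at 50 uM. Activity of the recombinant E. coli-derived protease was followed by fluorescent substrate cleavage 1 h post-dosing, relative to DMSO.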

Where “and” joins values, the source holds several entries; their conditions need not be identical. Identical values can stand only once. Inconclusive results are not listed. Calls of active or inactive are those of the source. How the source made its calls: active means hit-call score of the fitted dose curve at least 0.9, where 1 is the maximum; inconclusive means response in the unintended direction; inactive means score below 0.9.

Broadly, the AC50 is the midpoint of the concentration-response curve, whichever way the signal moves.

Sequence of human CYP1A2, CYP1A2 (gene 1544) (P05177 whole entry, looked up): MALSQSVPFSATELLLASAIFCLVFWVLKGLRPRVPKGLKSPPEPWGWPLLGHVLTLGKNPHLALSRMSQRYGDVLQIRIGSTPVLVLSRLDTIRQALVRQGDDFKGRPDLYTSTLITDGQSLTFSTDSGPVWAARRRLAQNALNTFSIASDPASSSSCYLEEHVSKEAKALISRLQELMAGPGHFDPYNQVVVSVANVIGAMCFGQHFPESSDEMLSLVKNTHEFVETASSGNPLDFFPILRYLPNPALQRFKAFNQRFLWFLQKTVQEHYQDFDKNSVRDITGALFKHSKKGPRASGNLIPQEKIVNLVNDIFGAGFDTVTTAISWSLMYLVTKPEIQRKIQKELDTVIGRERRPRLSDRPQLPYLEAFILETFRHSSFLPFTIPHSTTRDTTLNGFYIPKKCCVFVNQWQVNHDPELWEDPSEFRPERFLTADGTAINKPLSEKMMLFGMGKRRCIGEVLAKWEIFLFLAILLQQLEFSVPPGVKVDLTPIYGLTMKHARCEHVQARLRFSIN
Sequence of human Caspase 2 (CASP2), CASP2 (gene 835) (P42575 whole entry, looked up): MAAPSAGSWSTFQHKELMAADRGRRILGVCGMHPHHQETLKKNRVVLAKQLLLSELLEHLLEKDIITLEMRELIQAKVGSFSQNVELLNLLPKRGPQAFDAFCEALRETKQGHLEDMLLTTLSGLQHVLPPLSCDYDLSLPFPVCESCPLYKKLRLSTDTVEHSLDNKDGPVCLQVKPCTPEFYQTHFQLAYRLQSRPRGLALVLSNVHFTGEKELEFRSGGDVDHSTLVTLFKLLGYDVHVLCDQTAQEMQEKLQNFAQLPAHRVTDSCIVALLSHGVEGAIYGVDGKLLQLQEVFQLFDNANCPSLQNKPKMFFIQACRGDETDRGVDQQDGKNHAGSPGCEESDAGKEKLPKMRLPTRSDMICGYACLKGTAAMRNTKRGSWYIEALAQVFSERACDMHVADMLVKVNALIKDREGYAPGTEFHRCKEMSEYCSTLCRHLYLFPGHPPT
Sequence of human CYP2C9, CYP2C9 (gene 1559) (P11712 whole entry, looked up): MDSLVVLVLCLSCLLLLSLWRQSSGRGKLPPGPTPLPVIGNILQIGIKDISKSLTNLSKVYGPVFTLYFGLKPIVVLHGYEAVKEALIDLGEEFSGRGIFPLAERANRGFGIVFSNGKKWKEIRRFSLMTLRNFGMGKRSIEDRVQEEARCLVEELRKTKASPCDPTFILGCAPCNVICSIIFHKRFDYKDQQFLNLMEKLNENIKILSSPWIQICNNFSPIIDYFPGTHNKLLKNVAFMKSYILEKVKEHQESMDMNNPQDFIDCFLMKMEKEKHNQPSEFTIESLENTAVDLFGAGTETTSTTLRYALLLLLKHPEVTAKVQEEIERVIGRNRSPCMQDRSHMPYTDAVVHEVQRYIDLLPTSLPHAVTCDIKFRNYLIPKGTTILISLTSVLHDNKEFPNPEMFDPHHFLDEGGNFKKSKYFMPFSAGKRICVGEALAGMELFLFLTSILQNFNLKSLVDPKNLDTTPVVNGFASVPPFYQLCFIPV
Sequence of human Acetylcholinesterase (AChE), ACHE (gene 43) (P22303 whole entry, looked up): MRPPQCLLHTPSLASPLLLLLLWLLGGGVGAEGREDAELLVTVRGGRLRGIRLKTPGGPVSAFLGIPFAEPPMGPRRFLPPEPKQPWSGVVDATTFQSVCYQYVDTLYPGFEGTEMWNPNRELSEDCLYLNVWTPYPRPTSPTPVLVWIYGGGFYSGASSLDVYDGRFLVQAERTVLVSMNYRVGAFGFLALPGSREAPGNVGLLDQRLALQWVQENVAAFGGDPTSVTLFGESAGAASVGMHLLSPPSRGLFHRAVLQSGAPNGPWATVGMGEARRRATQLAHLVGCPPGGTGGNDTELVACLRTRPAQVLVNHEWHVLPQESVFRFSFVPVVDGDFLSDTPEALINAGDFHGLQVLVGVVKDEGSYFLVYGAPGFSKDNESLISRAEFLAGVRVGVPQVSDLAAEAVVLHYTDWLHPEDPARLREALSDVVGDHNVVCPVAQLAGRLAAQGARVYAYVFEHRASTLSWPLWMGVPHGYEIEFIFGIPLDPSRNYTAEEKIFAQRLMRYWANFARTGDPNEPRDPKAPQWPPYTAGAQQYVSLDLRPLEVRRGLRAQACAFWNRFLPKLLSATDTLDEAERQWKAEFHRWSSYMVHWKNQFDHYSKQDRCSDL
Sequence of human CYP4F12, CYP4F12 (gene 66002) (Q9HCS2 whole entry, looked up): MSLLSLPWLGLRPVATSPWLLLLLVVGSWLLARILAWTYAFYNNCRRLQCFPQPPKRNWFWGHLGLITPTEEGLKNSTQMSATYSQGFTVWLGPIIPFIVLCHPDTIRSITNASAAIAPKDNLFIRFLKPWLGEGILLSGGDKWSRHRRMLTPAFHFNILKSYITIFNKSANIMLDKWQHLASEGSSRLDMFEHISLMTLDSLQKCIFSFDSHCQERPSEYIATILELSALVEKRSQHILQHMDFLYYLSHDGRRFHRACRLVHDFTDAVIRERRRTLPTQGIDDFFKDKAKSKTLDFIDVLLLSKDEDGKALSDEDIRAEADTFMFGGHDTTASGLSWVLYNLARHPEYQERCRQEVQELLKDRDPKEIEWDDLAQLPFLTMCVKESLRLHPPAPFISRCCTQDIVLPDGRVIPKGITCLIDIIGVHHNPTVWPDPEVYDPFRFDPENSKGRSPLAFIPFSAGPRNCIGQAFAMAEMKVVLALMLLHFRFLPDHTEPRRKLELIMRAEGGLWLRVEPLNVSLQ
Sequence of human Caspase 10 (CASP10), CASP10 (gene 843) (Q92851 whole entry, looked up): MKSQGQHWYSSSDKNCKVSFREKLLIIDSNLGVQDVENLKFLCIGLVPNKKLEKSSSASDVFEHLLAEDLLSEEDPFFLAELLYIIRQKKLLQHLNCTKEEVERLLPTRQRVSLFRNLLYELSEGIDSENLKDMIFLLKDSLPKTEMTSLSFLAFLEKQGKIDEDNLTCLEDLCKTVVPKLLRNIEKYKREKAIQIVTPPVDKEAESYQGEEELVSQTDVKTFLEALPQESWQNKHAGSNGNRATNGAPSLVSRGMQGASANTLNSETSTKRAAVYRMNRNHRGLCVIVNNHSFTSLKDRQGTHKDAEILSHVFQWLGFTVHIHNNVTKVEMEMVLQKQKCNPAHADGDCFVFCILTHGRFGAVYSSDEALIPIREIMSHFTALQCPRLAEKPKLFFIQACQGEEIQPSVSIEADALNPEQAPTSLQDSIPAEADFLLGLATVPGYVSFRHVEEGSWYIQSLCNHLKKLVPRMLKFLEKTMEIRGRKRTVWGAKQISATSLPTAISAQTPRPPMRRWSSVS
Sequence of human CYP2D6, CYP2D6 (gene 1565) (P10635 whole entry, looked up): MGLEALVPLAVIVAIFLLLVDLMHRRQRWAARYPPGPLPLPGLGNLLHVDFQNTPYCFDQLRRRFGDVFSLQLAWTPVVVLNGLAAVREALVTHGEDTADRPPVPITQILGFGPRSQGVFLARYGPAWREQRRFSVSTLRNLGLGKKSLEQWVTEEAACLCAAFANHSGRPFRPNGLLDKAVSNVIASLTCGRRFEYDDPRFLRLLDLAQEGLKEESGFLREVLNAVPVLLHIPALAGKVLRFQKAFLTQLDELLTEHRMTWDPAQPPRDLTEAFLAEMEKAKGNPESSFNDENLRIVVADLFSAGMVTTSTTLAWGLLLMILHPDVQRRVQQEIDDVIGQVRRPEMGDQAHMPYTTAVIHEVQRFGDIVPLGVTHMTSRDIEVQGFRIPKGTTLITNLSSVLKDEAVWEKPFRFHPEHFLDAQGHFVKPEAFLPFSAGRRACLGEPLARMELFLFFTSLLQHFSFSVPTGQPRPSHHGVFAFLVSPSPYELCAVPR
Sequence of rat CYP2A2, Cyp2a2 (gene 24895) (P15149 whole entry, looked up): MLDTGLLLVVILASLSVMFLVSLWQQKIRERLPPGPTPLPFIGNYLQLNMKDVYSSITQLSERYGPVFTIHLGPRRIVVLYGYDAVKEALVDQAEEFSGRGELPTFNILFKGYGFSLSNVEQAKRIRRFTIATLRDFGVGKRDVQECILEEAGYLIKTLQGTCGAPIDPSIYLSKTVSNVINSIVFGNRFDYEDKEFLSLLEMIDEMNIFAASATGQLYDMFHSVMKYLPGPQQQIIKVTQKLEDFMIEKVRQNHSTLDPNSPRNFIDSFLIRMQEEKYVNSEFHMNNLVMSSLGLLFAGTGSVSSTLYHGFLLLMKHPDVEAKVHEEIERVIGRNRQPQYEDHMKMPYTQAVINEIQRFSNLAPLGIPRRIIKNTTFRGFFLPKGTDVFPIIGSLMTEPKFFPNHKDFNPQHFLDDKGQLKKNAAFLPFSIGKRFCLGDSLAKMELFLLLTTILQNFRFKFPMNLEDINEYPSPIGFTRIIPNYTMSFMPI
Sequence of human AMP-activated Protein Kinase, alpha 1 (AMPKa1), PRKAA1 (gene 5562) (Q13131 whole entry, looked up): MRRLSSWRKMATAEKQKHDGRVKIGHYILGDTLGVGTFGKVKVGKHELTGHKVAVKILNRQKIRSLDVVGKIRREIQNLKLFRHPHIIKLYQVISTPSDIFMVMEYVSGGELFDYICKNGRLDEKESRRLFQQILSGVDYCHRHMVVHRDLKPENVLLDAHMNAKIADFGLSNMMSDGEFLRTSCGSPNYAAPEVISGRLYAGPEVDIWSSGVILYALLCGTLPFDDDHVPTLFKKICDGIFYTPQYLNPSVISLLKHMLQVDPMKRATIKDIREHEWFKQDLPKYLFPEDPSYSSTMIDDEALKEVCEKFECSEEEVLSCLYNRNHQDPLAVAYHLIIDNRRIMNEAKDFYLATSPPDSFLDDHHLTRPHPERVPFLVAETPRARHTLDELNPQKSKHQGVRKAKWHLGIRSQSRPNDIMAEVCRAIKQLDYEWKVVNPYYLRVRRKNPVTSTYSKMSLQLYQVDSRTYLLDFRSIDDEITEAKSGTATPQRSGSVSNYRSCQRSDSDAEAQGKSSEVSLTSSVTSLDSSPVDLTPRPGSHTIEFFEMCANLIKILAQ

On to `O=C(O)C(F)(F)C(F)(F)C(F)(F)C(F)(F)C(F)(F)C(F)(F)C(F)(F)C(F)(F)C(F)(F)F`, for which the AC50 in [1] was 1.12 µM (active); in [3], 12.7 µM (active). The call in assay [2] was inactive.

With `NS(=O)(=O)C(F)(F)C(F)(F)C(F)(F)C(F)(F)C(F)(F)C(F)(F)C(F)(F)C(F)(F)F`, the concentration at half-maximal activity (AC50) in assay [1] was 1.97 µM (active).

Regarding `CC(C)(O)C(=O)Nc1ccc([N+](=O)[O-])c(C(F)(F)F)c1`, the AC50 in [4] was 3.38 µM (active); in assay [5], 3.49 µM (active). Further, the outcome in assay [1] was inactive.

For `CC(C)C(=O)OCC(C)(C)C(OC(=O)C(C)C)C(C)C` (stereo not given), the AC50 in assay [6] is 6.26 µM (active). The outcome in assay [7] was inactive.

As for `ClC(Cl)=C(c1ccc(Cl)cc1)c1ccc(Cl)cc1`, the outcome in assay [5] is “inactive”; in assay [8] it was “inactive”; in the assay with rat CYP2B1, gene 24300, “inactive”.

Take `CN(C)CCO`: the result in assay [5] was inactive.

Turning to `CCCCCCCCCC[N+](C)(C)CCCCCCCCCC`, the half-maximal activity concentration (AC50) was 14.3 µM (active) in [4]; 1.38 µM (active) in assay [9]; 9.61 µM (active) in assay [10]; 6.37 µM (active) in assay [5]; 12.4 µM (active) in [11].

Regarding `COS(=O)(=O)OC`, in [12], the result was inactive.

On to `ClC1=C(Cl)[C@]2(Cl)[C@@H]3[C@@H]4C[C@@H]([C@H]5O[C@@H]45)[C@@H]3[C@@]1(Cl)C2(Cl)Cl`, for which, in assay [5], the half-maximal activity concentration (AC50) is 3.57 µM (active).

As for `C[C@]12CCC(=O)C=C1CC[C@@H]1[C@@H]2CC[C@]2(C)C(=O)CC[C@@H]12`, the AC50 is 10 µM (active) and 6.19 µM (active) and 5.77 µM (active) in assay [5]; 1.52 µM (active) in assay [8]. For the same compound, the outcome in assay [11] and in assay [12] was inactive.

`CC#Cc1cc(C)nc(Nc2ccccc2)n1`: in assay [4], the AC50 was 1.96 µM (active). Moreover, the outcome in assay [7] was inactive.

`Clc1ccc(C(Cl)(Cl)Cl)cc1`: in [2], the result was inactive.

In the case of `Cc1ccc(O)c(C)c1`, the outcome in assay [6] was inactive.

With `O=C(N[C@H]1CN2CCC1CC2)c1cc2ccoc2cn1`, the AC50 in assay [9] was 2.09 µM (active). Besides, the outcome in assay [12] was inactive.
